Sampled rows, rich in hits. Any-hit rate of the full collection: about 2.9%.
MEKK3 PB1 HTS – modulators of MEKK3-MEK5 PB1 binding, primary screen, biochemical, wildtype MEKK3, multiplex bead flow cytometry, Alexa488-MEK5. bead-based flow cytometry, Alexa488-MEK5 binding to MEKK3; actives lie on both sides; 0 = blocked by unlabeled MEK5, 100 = vehicle. 290,000 tested, 1.4% active. binding response (% of control), % at 10 µM. Mitogen-activated protein kinase kinase kinase 3 (Homo sapiens), Q99759;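 active = binding response more than 3 SD above or below the average of its plate-row segment, actives on both sides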;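 note: Alexa488 bead fluorescence after subtracting the streptavidin-only scavenger bead signal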
FID counter – compounds displacing fluorescent DNA intercalator, primary screen, artefact control for HCV NS3 helicase inhibitor project, biochemical, FID fluorescence | DNA fluorescent intercalator displacement | inhibition, % at 7.9 µM | 290,000 tested, 0.17% active | AID 1845, 2009; in the data active = inhibition above about 37%;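 note: 0% = vehicle and 100% = reference compound; higher means more ethidium bromide displaced from hairpin DNA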
MEKK2wt PB1 HTS – modulators of MEK5 binding to wildtype MEKK2, primary screen, biochemical, multiplex bead flow cytometry, Alexa488-MEK5 | 290,000 tested, 1.1% active | binding response (% of control), % at 10 µM | Mitogen-activated protein kinase kinase kinase 2 (Homo sapiens), Q9Y2U5 | Alexa488-MEK5 binding to MEKK2 WT; actives lie on both sides; in the data active = binding response below about 67% or above about 130%
MEKK2mut PB1 HTS – MEK5 binding signal on mutant MEKK2 PB1, primary screen, biochemical, multiplex bead flow cytometry, Alexa488-MEK5; Alexa488-MEK5 binding to MEKK2 mutant; 290,000 tested, 0.35% active; AID 1530, 2009; percent response, % at 10 µM; in the data active = percent response above about 24%, passing the limit was not always enough
dFosB act-1 – activators of delta FosB homodimer, primary screen, biochemical, fluorescence polarization, TAMRA-CDK5 oligo, single point; 340,000 tested, 0.99% active; purified delta FosB; percent of positive-control signal above neutral wells; AID 493131, 2011; Protein FosB (Mus musculus), P13346; activation, % at 25 µM;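 active = mean activation above about 17%, with every replicate also reaching it, limit read from the data, passing the limit was not always enough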
Target sequence (P13346 whole entry, looked up): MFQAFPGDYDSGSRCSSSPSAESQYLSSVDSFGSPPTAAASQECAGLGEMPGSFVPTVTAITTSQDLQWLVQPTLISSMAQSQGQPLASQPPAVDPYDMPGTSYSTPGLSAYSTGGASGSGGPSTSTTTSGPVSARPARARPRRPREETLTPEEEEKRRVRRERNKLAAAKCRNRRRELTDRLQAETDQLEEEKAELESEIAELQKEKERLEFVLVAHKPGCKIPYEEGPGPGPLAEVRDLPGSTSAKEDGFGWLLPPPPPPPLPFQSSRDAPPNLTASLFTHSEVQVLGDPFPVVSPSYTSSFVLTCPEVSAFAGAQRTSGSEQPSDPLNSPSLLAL
dFosB act-2 – activators of mouse delta FosB DNA binding, confirmation, biochemical, fluorescence polarization, TAMRA-CDK5 oligo, cherry-picked samples; AID 588690, 2011; shares compounds with dFosB act-1; 2,400 tested, under 10 active; purified delta FosB; normalised: neutral wells 0, positive control 100; activation, % at 24.9 µM;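 active = highest replicate activation at or above 34% and every replicate reaching that threshold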;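 note: higher polarization means more probe DNA bound by delta FosB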
* hit, by the source's call; ? = inconclusive; . = no result shown.

SMILES	MEKK3 PB1 HTS	FID counter	MEKK2wt PB1 HTS	MEKK2mut PB1 HTS	dFosB act-1	dFosB act-2
COc1ccccc1CCC(=O)NNC(=O)c1ccc(Br)cc1	102	-11	102	7	0	.
NC(=O)Cn1c(=O)n(C2CCCCC2)c(=O)c2c3c(sc21)CCCCC3	114	-6	102	0	44*	0
Cc1ccc(S(=O)(=O)NCC2CCC(C(=O)O)CC2)cc1 (configuration not stated)	101	-2	105	11	-3	.
O=C(Nc1nc(-c2nc3ccccc3s2)cs1)c1ccc(S(=O)(=O)N2CCOCC2)cc1	.	2	.	.	33*	5
O=C(CSc1nnnn1-c1ccccc1)Nc1ccc(N2CCOCC2)c(Cl)c1	103	-5	102	0	3	.
Cc1ccccc1NC(=O)c1ccc(F)c(S(=O)(=O)N2CCN(c3ccccn3)CC2)c1	101	-3	96	-3	19*	0
O=C(COC(=O)c1cc(Cl)ccc1O)NC(=O)NCc1ccccc1	.	.	.	.	24*	6
O=C(CCC(=O)c1ccc(-c2ccccc2)cc1)Nc1cccnc1	97	-14	101	-19	1	.
CCn1c(CNC(=O)c2ccco2)nnc1SCC(=O)Nc1cc(F)ccc1C	103	-4	101	-3	1	.
CCCOc1ccc(-c2csc3ncn(Cc4ccc(C(=O)O)cc4)c(=O)c23)cc1	110	-25	103	0	24*	8
Cc1ccc(-n2nc3c(=O)n(C(C)C(=O)NCc4ccccc4Cl)nc(C)c3c2C)cc1 (configuration not stated)	99	-34	94	3	28*	1
O=C(Cn1nc(C(=O)O)c2ccccc2c1=O)Nc1ccc(F)cc1F	98	-4	99	-3	26*	3
COc1ccc2nc(NC(=O)C3CCCN(S(=O)(=O)c4cccc5nsnc45)C3)sc2c1 (configuration not stated)	103	5	96	3	25*	-1
O=C(Cn1nnc(-c2ccc(F)cc2)n1)Nc1ccc2c(c1)OCCO2	105	1	100	-1	36*	6
Cc1ccc2nc(-c3ccc(SCC(=O)Nc4nc(C)cs4)nc3)[nH]c2c1	109	-2	106	0	33*	5
COc1ccc(N2Cc3ccccc3/C2=N\C(=O)Nc2ccccc2)cc1	99	-1	97	-2	-3	.
COc1ccc([C@H]2CC(=O)C=C(c3ccc(SC)cc3)C2)cc1	.	.	.	.	-7	.
O=C(Nc1ccc(Oc2ccccc2)cc1)c1ccc(Cn2c(=O)[nH]c3ccsc3c2=O)cc1	110	-8	99	-3	62*	7
CCn1cc(C(=O)C(F)(F)F)c2ccccc21	93	1	92	-2	3	.
CC(/C=N/n1cnnc1)=C\c1ccco1	108	-3	107	1	4	.
COc1ccc(CC(=O)Nc2ccc(-c3nnc(-c4ccccc4)o3)cc2)cc1OC	100	-3	102	1	120*	-7
Nc1nnc(Cc2cccc(Br)c2)s1	103	-2	102	0	-2	.
COc1ccc(NS(=O)(=O)c2ccc(C)c(C(=O)N3CC(C)OC(C)C3)c2)cc1 (configuration not stated)	.	.	.	.	-5	.
COc1cc2c(cc1OC)C(c1ccc(-c3ccc(Cl)cc3Cl)o1)=NCC2	.	9	.	.	34*	-30
Cc1cc(Nc2cccc(Cl)c2)c2ccccc2n1	102	8	110	8	-13	.
SMILES	MEKK3 PB1 HTS	FID counter	MEKK2wt PB1 HTS	MEKK2mut PB1 HTS	dFosB act-1	dFosB act-2
COc1ccc(CC(=O)N(C)C2CCCCC2)cc1S(=O)(=O)N1CCOCC1	105	-14	94	-2	-3	.
COc1cc2cc(CCOC(=O)N3CCCCC3)oc(=O)c2cc1OC	.	.	.	.	1	.
CCn1c(C)[n+](Cc2ccccc2)c2ccc(C(=O)OC)cc21	103	6	106	4	-7	.
Cc1c(C(=O)Nc2ccc(F)cc2)cn2c(nc3ccccc32)c1C#N	95	-2	87	2	33*	-1
O=C(NCc1ccccc1Cl)C1CCC(CNc2nc(=S)[nH]c3ccccc23)CC1 (configuration not stated)	70	6	14*	-12	71*	1
COc1ccc2cc(/C=N/NC(=O)c3ccc(CN(c4cccc(Cl)c4Cl)S(C)(=O)=O)cc3)c(Cl)nc2c1	104	-1	100	0	46*	?
COC(=O)C(Cc1ccc(O)cc1)NC(=O)CCOc1ccc(OC)cc1 (configuration not stated)	106	-7	105	4	1	.
COc1ccc(/C=C2\SC(=O)N(CC(=O)NNC(=O)c3ccccc3O)C2=O)cc1	96	-5	95	-2	67*	2
CCCOc1ccc(C(=O)NC2CCSc3ccccc32)cc1 (configuration not stated)	104	-27	104	6	5	.
Cc1ccc(NCc2nnc(SCC(=O)c3ccc4c(c3)OCCO4)o2)c(C)c1	111	-8	106	9	29*	2
Cc1ccc2cc(C#N)c(SCC(=O)NNC(=O)Cc3ccccc3)nc2c1	96	0	84	-2	-2	.
COc1ccc(CC(=O)Nc2ccc(S(=O)(=O)N(C)C3CCN(C)CC3)cc2)cc1	.	.	.	.	-11	.
COc1cc(/C=N\NC(=O)c2ccc(Cn3nc([N+](=O)[O-])c(Cl)c3C)o2)ccc1O	96	-3	99	1	-6	.
COc1ccc(S(=O)(=O)N2CCC(n3cnc4ccccc43)CC2)cc1	103	-28	105	4	-15	.
CN(C)S(=O)(=O)c1ccc2oc(SCC(=O)c3c(N)n(C4CC4)c(=O)[nH]c3=O)nc2c1	.	.	.	.	20*	5
COC(=O)c1ccc(Nc2nc3ccc(C)cc3n3cnnc23)cc1	105	-13	102	0	-1	.
COc1cccc(COC(=O)c2ccc(S(=O)(=O)N3CCC(C)CC3)cc2)c1OC	.	.	.	.	6	.
CC(NC(=O)C(=O)NN=C1CCCC1)c1ccccc1 (configuration not stated)	92	-7	95	-4	0	.
COc1ccc2cc(C#N)c(SCC(=O)NNC(=O)Cc3ccccc3)nc2c1	105	-6	102	1	68*	1

Source: PubChem (several laboratories)
